Sampled rows, rich in hits. Any-hit rate of the full collection: about 3.6%.
Bead autofluor: counter-screen for toxin protease inhibitors: compound fluorescence; compound autofluorescence counterscreen, microsphere flow cytometry; hits give high values; fluorescence intensity (test concentration not listed); hit rate 3.1% among 360,000; AID 624483; in the data active means fluorescence intensity above about 16000; inconclusive means no clear call, values can overlap the other calls
BoNT F protease: blocks Botulinum neurotoxin F light chain protease. Multiplex microsphere protease cleavage assay, flow cytometry. inhibition, % at 10 µM. hit rate 0.22% among 360,000. AID 588497; in the data active means inhibition above about 35%, passing the limit was not always enough; inconclusive means no clear call, values can overlap the other calls; further: plate controls were buffer without enzyme for full effect and enzyme alone for no effect
3CLpro inhibitor: SARS-CoV 3CLpro protease inhibition; P0C6X7; recombinant SARS-CoV 3CLpro, quenched FRET peptide cleavage; inhibition, % at 6 µM; hit rate 0.14% among 290,000; AID 1706; in the data active means inhibition above about 12%
BoNT A protease: inhibitors of Botulinum neurotoxin A light chain protease. multiplex microsphere protease substrate cleavage, flow cytometry. inhibition, % at 10 µM. AID 588499. hit rate 0.17% among 360,000; further: plate controls were buffer without enzyme for full effect and enzyme alone for no effect
Anthrax LF inh2: blocks Bacillus anthracis lethal factor protease; P15917; multiplex microsphere protease cleavage assay, LF; inhibition, % at 10 µM; hit rate 0.12% among 360,000; AID 588501; further: plate controls were buffer without enzyme for full effect and enzyme alone for no effect
Target sequence (P15917 whole entry, looked up): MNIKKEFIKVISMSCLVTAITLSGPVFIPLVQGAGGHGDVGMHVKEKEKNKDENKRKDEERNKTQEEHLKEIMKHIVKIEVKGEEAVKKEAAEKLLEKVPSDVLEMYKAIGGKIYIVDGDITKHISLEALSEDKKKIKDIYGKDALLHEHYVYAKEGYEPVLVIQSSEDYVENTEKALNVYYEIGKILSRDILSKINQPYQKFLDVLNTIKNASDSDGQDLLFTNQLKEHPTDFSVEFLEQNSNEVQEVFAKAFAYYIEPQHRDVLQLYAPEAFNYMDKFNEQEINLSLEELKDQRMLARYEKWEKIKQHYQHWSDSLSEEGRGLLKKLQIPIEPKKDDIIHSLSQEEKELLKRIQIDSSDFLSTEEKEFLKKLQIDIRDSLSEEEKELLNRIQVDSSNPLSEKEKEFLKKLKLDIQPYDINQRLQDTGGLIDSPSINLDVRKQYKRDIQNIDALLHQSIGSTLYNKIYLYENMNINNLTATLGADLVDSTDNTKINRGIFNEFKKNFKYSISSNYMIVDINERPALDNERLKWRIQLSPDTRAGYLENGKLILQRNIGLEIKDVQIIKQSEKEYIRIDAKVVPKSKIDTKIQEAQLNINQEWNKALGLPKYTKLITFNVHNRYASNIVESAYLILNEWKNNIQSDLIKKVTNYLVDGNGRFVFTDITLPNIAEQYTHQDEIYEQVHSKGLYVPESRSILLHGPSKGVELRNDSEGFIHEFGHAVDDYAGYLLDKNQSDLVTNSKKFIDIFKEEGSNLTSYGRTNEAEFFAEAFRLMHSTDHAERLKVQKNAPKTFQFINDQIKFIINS
BJeLR viability: kills HRASV12-expressing BJeLR cells; BJeLR (HRASV12) viability, CellTiter-Glo ATP luminescence, 48 h; inhibition, % (concentration not given with the values); hit rate 0.17% among 300,000; in the data active means inhibition above about 50%; inconclusive means no clear call, values can overlap the other calls
Numbers without * were called inactive. Unless noted, no stated cut-off is given here; in the data, active means inhibition above about 30%; inconclusive means no clear call, values can overlap the other calls; inactive means below that.

What do the screens show for `O=S(=O)(Nc1ncccc1O)c1ccc(Cl)cc1`?
Bead autofluor: 23828*; BoNT F protease: -3; 3CLpro inhibitor: -1; BoNT A protease: inconclusive; Anthrax LF inh2: -1; BJeLR viability: 2

Results for Cc1cc(C)cc(Nc2nc(-c3ccc(S(=O)(=O)N4CCCC4)cc3)cs2)c1 ?
Bead autofluor: 1864; BoNT F protease: -16; 3CLpro inhibitor: 0; BoNT A protease: -2; Anthrax LF inh2: -2; BJeLR viability: 8

What do the screens show for `COC(=O)C(NC(=O)c1ccccc1)c1ccccc1` (stereo unspecified)?
Bead autofluor: 25637*; BoNT F protease: -5; 3CLpro inhibitor: 7; BoNT A protease: -4; Anthrax LF inh2: 1; BJeLR viability: -4

How did CC1(C(=O)NC(=S)N(Cc2ccccc2)c2ccccn2)CC1(Cl)Cl (stereo unspecified) do in these assays?
Bead autofluor: 2700; BoNT F protease: -13; 3CLpro inhibitor: -3; BoNT A protease: -1; Anthrax LF inh2: 0; BJeLR viability: 11

Results for COc1cccc(-c2ccc3nccn3c2)c1 ?
Bead autofluor: 3988; BoNT F protease: -1; BoNT A protease: 2; Anthrax LF inh2: 5

Results for O=C(CN(Cc1ccc(Br)cc1)S(=O)(=O)c1ccccc1)NCc1ccccn1 ?
Bead autofluor: 5995; BoNT F protease: -8; 3CLpro inhibitor: -3; BoNT A protease: 0; Anthrax LF inh2: -5; BJeLR viability: 6

What do the screens show for `COc1ccccc1NC(=O)N1CCN(c2ccnc3cc(Cl)ccc23)CC1`?
Bead autofluor: 4787; BoNT F protease: -4; 3CLpro inhibitor: 6; BoNT A protease: 0; Anthrax LF inh2: -7; BJeLR viability: -2

How did CCOc1ccccc1NC(=O)c1cc2ccccc2oc1=O do in these assays?
Bead autofluor: 3036; BoNT F protease: 40*; 3CLpro inhibitor: -1; BoNT A protease: 4; Anthrax LF inh2: 10; BJeLR viability: -8

What do the screens show for `Cc1ccc(NC(=O)c2cc(S(=O)(=O)N3CCC4(CC3)OCCO4)ccc2F)cc1`?
Bead autofluor: 22105*; BoNT F protease: 5; 3CLpro inhibitor: -2; BoNT A protease: 3; Anthrax LF inh2: 0; BJeLR viability: 6

What do the screens show for `Cc1ccc(S(=O)(=O)N2CCN(C(=O)CN3CCOCC3)C2C(C)C)cc1` (stereo unspecified)?
Bead autofluor: 22471*; BoNT F protease: 0; 3CLpro inhibitor: 1; BoNT A protease: 2; Anthrax LF inh2: 2; BJeLR viability: 17

What do the screens show for `CCCOc1ccc(C2C(=O)N(C3CCCCC3)CC(=O)N2CCC)cc1OC` (stereo unspecified)?
Bead autofluor: 20044*; BoNT F protease: 2; 3CLpro inhibitor: -8; BoNT A protease: 0; Anthrax LF inh2: 1; BJeLR viability: 2

How did COc1ccc(Cc2c(-c3ccccc3)nc3cc(C)c(Br)c(C)n23)c(C)c1 do in these assays?
Bead autofluor: 6172; BoNT F protease: -13; BoNT A protease: 0; Anthrax LF inh2: 0

How did O=[N+]([O-])c1cccc(NC(=S)N2CCc3ccccc32)c1 do in these assays?
Bead autofluor: 5919; BoNT F protease: 13; 3CLpro inhibitor: 1; BoNT A protease: 3; Anthrax LF inh2: 1

How did Cc1cccc(-n2c(SCC(=O)c3c(N)n(C4CC4)c(=O)[nH]c3=O)nnc2N2CCOCC2)c1 do in these assays?
Bead autofluor: 4932; BoNT F protease: 0; BoNT A protease: 3; Anthrax LF inh2: 1

How did O=C(O)c1cn(-c2ccccc2)nc1-c1cccnc1 do in these assays?
Bead autofluor: 20326*; BoNT F protease: -1; 3CLpro inhibitor: 2; BoNT A protease: 1; Anthrax LF inh2: 0; BJeLR viability: -22

How did CC(=O)Nc1c(C#N)c(-c2ccccc2)c(C#N)c(=O)n1-c1ccc(C)cc1 do in these assays?
Bead autofluor: 3346; BoNT F protease: 3; BoNT A protease: 0; Anthrax LF inh2: -1

What do the screens show for `CC(C)C(=O)Nc1nnc(Cc2c[nH]c3ccccc23)s1`?
Bead autofluor: 4038; BoNT F protease: inconclusive; 3CLpro inhibitor: 1; BoNT A protease: -1; Anthrax LF inh2: -18; BJeLR viability: 11

Results for O=C(Nc1ccc2c(c1)OCO2)C1(S(=O)(=O)c2ccc(Cl)cc2)CC1 ?
Bead autofluor: 24545*; BoNT F protease: -8; 3CLpro inhibitor: 5; BoNT A protease: -3; Anthrax LF inh2: -3; BJeLR viability: 8

What do the screens show for `CCOc1ccc(CCNC(=O)COC(=O)c2oc3ccccc3c2COC)cc1OCC`?
Bead autofluor: 4099; BoNT F protease: -23; BoNT A protease: -1; Anthrax LF inh2: -2

What do the screens show for `O=C(NCCC(=O)N1CCCCCCC1)c1ccc(Cl)cc1`?
Bead autofluor: 5675; BoNT F protease: 13; BoNT A protease: -1; Anthrax LF inh2: -2; BJeLR viability: 4

Results for C[n+]1cn(CC(O)COCc2ccccc2)c2ccccc21 (stereo unspecified) ?
Bead autofluor: 10066; BoNT F protease: -2; 3CLpro inhibitor: 0; BoNT A protease: 0; Anthrax LF inh2: 0; BJeLR viability: -6

Results for C=CCn1cnc2c(c1=O)c1nc3ccccc3nc1n2/N=C/c1ccccn1 ?
Bead autofluor: 20073*; BoNT F protease: -3; BoNT A protease: -2; Anthrax LF inh2: -1

Results for Nc1nonc1C(=O)NCCNCc1cc(Br)ccc1OCc1ccc(F)cc1 ?
Bead autofluor: 19634*; BoNT F protease: -14; 3CLpro inhibitor: -4; BoNT A protease: inconclusive; Anthrax LF inh2: -9; BJeLR viability: 8

How did CC(=O)c1ccc(N2CCN(C(=O)C3(S(=O)(=O)c4ccc(Cl)cc4)CC3)CC2)cc1 do in these assays?
Bead autofluor: 19219*; BoNT F protease: 0; 3CLpro inhibitor: -1; BoNT A protease: 0; Anthrax LF inh2: -1; BJeLR viability: -1

Results for C=CCn1c(SCC(=O)Nc2cc(NC(C)=O)ccc2OC)nnc1-c1ccccn1 ?
Bead autofluor: 19382*; BoNT F protease: 1; 3CLpro inhibitor: 6; BoNT A protease: inconclusive; Anthrax LF inh2: 0; BJeLR viability: 0

How did COc1ccc(C(=O)c2ccccc2)cc1 do in these assays?
Bead autofluor: 2033; BoNT F protease: -9; 3CLpro inhibitor: -4; BoNT A protease: 0; Anthrax LF inh2: -2; BJeLR viability: -3

Results for Cc1ccc(-c2nnn(Cc3nc(N)nc(N4CCOCC4)n3)n2)cc1 ?
Bead autofluor: 23278*; BoNT F protease: -1; 3CLpro inhibitor: -2; BoNT A protease: 0; Anthrax LF inh2: 1; BJeLR viability: 2

Results for CC(C)N(C)C1CCN(C(=O)Nc2ccc(Cl)cc2)CC1 ?
Bead autofluor: 23132*; BoNT F protease: -5; 3CLpro inhibitor: 1; BoNT A protease: -3; Anthrax LF inh2: -6; BJeLR viability: 11

What do the screens show for `CNC(=S)N1CCN(C(=O)C2CCCO2)CC1` (stereo unspecified)?
Bead autofluor: 2023; BoNT F protease: -4; 3CLpro inhibitor: 7; BoNT A protease: -1; Anthrax LF inh2: -2; BJeLR viability: -9
